# Hit rate of the full screen: of about 310,000 compounds, about 18,000 (5.8%) were called active. Another 22% or so got no clear call; they are omitted. The full list was thinned out, with actives kept by preference. A number with no mark means an inactive call. The call rests on the fitted dose curve; in most records, active means well fitted inhibition curve with a large enough effect; inconclusive means small, poorly fitted or top-dose-only effect, or another doubt; inactive means no such curve, though single readings can be large or run the other way.
# Experiment: Primary qHTS for delayed death inhibitors of the malarial parasite plastid, 48 hour incubation
# Settings: P. falciparum luciferase growth in erythrocytes; series mostly up to 28.7 µM; activity change, negative = inhibition: at the top concentration
# Procedure, shortened: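 In quantitative HTS format, infected erythrocytes bearing luciferase-reporter parasites were treated for a single generation at 37 C. Luminescence after adding detection reagent served as the growth measure.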
# On the % scale 0 is the no-effect control and ±100 the full control effect; potency means the concentration at half of the fitted maximal effect.
Compound,"activity change, negative = inhibition [%]",Potency
COC(=O)c1ccc(N2CCOCC2)c(NC(=O)c2ccc(Br)o2)c1,2.02,–
CCOc1ccc(N(CC(=O)NCc2ccc(OC)cc2)S(=O)(=O)c2c(C)noc2C)cc1,-15.5,–
CC1CCC(NC(=O)CN(C)S(=O)(=O)c2ccc3c(c2)c(=O)n(C)c(=O)n3C)CC1 (stereo not given),-14.7,–
Cc1ccccc1OCC(=O)Nc1ccc2c(c1)ncn2C,-39.5,–
COc1ccc(CCNCc2c(-c3ccccc3)n(C)c3ccccc23)cc1,–,11.7 µM (active)
CCOc1ccc(S(=O)(=O)N2CCN=C2Cc2ccccc2)cc1C,3.8,–
CC(=O)c1c(C)[nH]c(C(=O)COC(=O)CCOc2ccc(C)cc2)c1C,-21.9,–
CCCn1c(SCC(=O)N2CCc3ccccc32)nnc1-c1ccncc1,0.223,–
O=C(NCCS(=O)(=O)N1CCN(c2ccc(F)cc2)CC1)c1ccc2c(c1)OCO2,-0.0064,–
CCC(C)(C)n1nnnc1C(c1cccs1)N1CCN(c2nc3ccccc3s2)CC1 (stereo not given),–,11.7 µM (active)
COc1ccc(C2CC(=O)NC(=O)C2)cc1,6.49,–
Cc1cc(C)nc(-n2nc(C)cc2NC(=O)c2ccc(F)cc2F)n1,–,10.4 µM (active)
COc1cc(NS(=O)(=O)c2ccccc2)ccc1-n1nc(C)cc1C,-2.42,–
O=C1c2ccccc2C(=O)N1c1cccc2ccccc12,-4.37,–
O=C(Nc1ccc2c(c1)CCC2)c1cccc(S(=O)(=O)Nc2ccccc2Cl)c1,-1.32,–
CCCOc1cccc(C(=O)Nc2ccccc2C(=O)N2CCN(C)CC2)c1,30.4,–
Cc1ccc(S(=O)(=O)N(CC(=O)NCc2ccco2)c2ccccc2C)cc1,-27.1,–
CCC(C(=O)NC1CCCC1)N(C(=O)Cn1nnc(-c2ccc(C)o2)n1)c1ccc(OC)c(OC)c1 (stereo not given),–,10.4 µM (active)
CCC(=O)NCCc1nc2ccccc2n1CC,2.61,–
O=C(NNC(=O)c1ccco1)Nc1ccccc1,21.8,–
CNS(=O)(=O)c1ccc(NC(=O)Nc2ccc3c(c2)OCO3)cc1,125,–
COc1ccc(S(=O)(=O)N2CCC(C(=O)N3CCCC3)CC2)cc1C,10.6,–
CCOc1ccc(N2C(=O)CC(N(CCc3ccc(OC)c(OC)c3)C(=S)Nc3ccccc3)C2=O)cc1 (stereo not given),–,10.4 µM (active)
CCCC1(C(=O)OC)NC(c2ccco2)C2C(=O)N(C)C(=O)C21 (stereo not given),11.4,–
COc1ccc(NC(=O)CSc2nc3ccccc3c(=O)n2C)cc1,–,9.28 µM (active)
Cc1ccccc1-n1cc(CNC(=O)C2CCC(=O)N(C3CC3)C2)cn1 (stereo not given),-10,–
O=C(Nc1ccccc1C(=O)N1CCCCC1)c1ccco1,19.7,–

Compound,"activity change, negative = inhibition [%]",Potency
OC(c1nc2ccc(F)cc2[nH]1)C(O)c1nc2ccc(F)cc2[nH]1 (stereo not given),11.2,–
Cc1nonc1NC(=O)c1ccccc1Br,11.3,–
CC1(C)c2[nH]c3ccccc3c2C[C@H]2C(=O)N(N)CC(=O)N21,34.8,–
CN(C)S(=O)(=O)c1cccc(C(=O)OCC(=O)N2CCCC2=O)c1,43.3,–
CN(CC(=O)Nc1ccc(F)c(F)c1F)C(=O)Cn1cnc2c1c(=O)n(C)c(=O)n2C,4.25,–
CCCc1nn2c(=O)cc(CSCC(=O)Nc3cccc(C)c3)nc2s1,-9.24,–
OC(CNCc1ccc2c(c1)OCO2)COc1ccccc1 (stereo not given),–,3.29 µM (active)
CN1c2ccccc2-c2nc3ccccc3n2C1c1ccco1 (stereo not given),–,11.7 µM (active)
Cc1ccc(C(=O)NCC(=O)OCC(=O)NC2CCCCCCC2)cc1,-0.0814,–
O=C(NCc1ccco1)/C(=C/c1cccc([N+](=O)[O-])c1)NC(=O)c1ccco1,14.4,–
O=C(CNC(=O)c1ccc(Br)o1)NCC1CCCO1 (stereo not given),24.5,–
CCc1ccc(C(=O)OCC(=O)Nc2cccc(S(=O)(=O)NC3=NCCCCC3)c2)cc1,–,10.4 µM (active)
COc1ccc(CSc2nnnn2-c2ccc(C(=O)O)cc2)cc1,27.6,–
COc1ccc(NC(=O)CC2SC(N3CCCCC3)=NC2=O)cc1OC (stereo not given),1.93,–
C=CCn1c(=O)c(C(=O)Nc2ncccc2O)c(O)c2ccccc21,61.6,–
CCc1nc(Nc2ccc(NC(C)=O)cc2)c2oc3ccccc3c2n1,-3.92,–
C=CCOc1cccc(CNn2cn[nH]c2=S)c1,1.4,–
COc1cc(C(=O)N/C(=C\c2cn(C)c3ccccc23)C(=O)N2CCOCC2)cc(OC)c1OC,-20.3,–
Cc1ccccc1N1CCN(S(=O)(=O)c2ccc3ccccc3c2)CC1,15.2,–
C/C(=N\NC(=O)Cc1ccc(Br)cc1)c1cccnc1,3.03,–
COCCCn1c(SCC(=O)Nc2ccccc2)nnc1-c1ccncc1,-1.61,–
COc1ccc(CNC(=O)CNC(=O)c2sc3ccccc3c2Cl)cc1OC,5.71,–
Cc1cc2nc3c(=O)n(Cc4ccccc4)c(=O)[nH]c3nc2cc1N,-1.25,–
CCCN1CCN(C(=O)CCCNC(=O)c2ccc(Cl)cc2)CC1,-0.322,–
CCc1cc2c(=O)c(-c3ccc(F)cc3)c(C(F)(F)F)oc2cc1OCC(=O)O,-22.9,–
Cc1nn(Cc2ccccc2)c(C)c1C(=O)NCCCN1CCCC1=O,9.89,–
CCOC(=O)C1=C(C)NC(=O)NC1c1ccccc1 (stereo not given),21.4,–

Compound,"activity change, negative = inhibition [%]",Potency
Cc1ccc(NS(=O)(=O)c2ccc(N/N=C/c3ccccc3OCC(=O)O)c([N+](=O)[O-])c2)c(C)c1,–,11.7 µM (active)
O=C(COC(=O)c1cccs1)Nc1ccccc1Cl,4.31,–
COc1ccc(/C=N/NC(=O)C2CC2)c(OC)c1OC,22.7,–
CCCOc1ccc(C(=O)CCC(=O)OC(C)C(=O)Nc2ccc(NC(C)=O)cc2)cc1 (stereo not given),20.9,–
CCCn1c(=O)c(C(=O)Nc2cc(C)ccn2)c(O)c2ccccc21,28.3,–
Cc1onc(-c2ccc(Cl)cc2)c1-c1ccnn1S(=O)(=O)c1ccc(Cl)cc1,–,1.04 µM (active)
OC(c1ccc(Cl)cc1)C(CN1CCOCC1)c1ccccc1 (stereo not given),–,2.33 µM (active)
COc1ccc(OCC(O)CN(C)C(=O)C(C)Oc2ccccc2)cc1 (stereo not given),-15.8,–
CSCCC(NC(=O)c1ccc(Cl)cc1Cl)C(=O)NNC(=O)c1csc(N2CCOCC2)n1 (stereo not given),6.42,–
COCCn1c(SCC(=O)N2CCCCCC2)nc2c(c1=O)SCC2,-12.2,–
O=C(COc1coc(CN2CCN(c3ccccc3F)CC2)cc1=O)N1CCc2ccccc21,-10.4,–
CC1CCCCN1CCCNC(=O)Cn1ncc2c([nH]c3ccccc32)c1=O (stereo not given),33.3,–
O=C(Nc1ccc(S(=O)(=O)N2CCCCC2)cc1)C1CCN(C(=O)c2ccc(F)cc2)CC1,–,9.28 µM (active)
CCc1ccc2[nH]c(=O)c(Cc3ccccc3)c(O)c2c1,-10.4,–
CCOC(=O)c1c(C)oc2ccc(OCC(=O)N(CC)CC)cc12,-5.17,–
O=C(COC(=O)C1CC2CCCC(C1)C2=O)NC(=O)c1ccccc1 (stereo not given),33.2,–
Cc1cccc(-c2nnc(SCC(=O)O)n2Cc2ccccc2)c1,9.98,–
COc1ccc(C(=O)NC(=S)NC2CCCCC2)cc1,-27.2,–
CCCc1nc2ccccc2c(C(=O)OCc2nnc(-c3cc(OC)c(OC)c(OC)c3)o2)c1CC,–,4.65 µM (active)
COc1cccc(/C=C/C(=O)OCC(=O)N2CCCc3ccccc32)c1,15,–
CCOC(=O)c1c(C)[nH]c2c1-c1ccccc1C(=O)C2=O,–,1.47 µM (active)
Cc1ccc(-c2nn(-c3ccccc3)cc2/C=C2\SC(=S)N(CCCCCC(=O)O)C2=O)o1,–,4.65 µM (active)
CC(=O)Cn1cnc2c(cnn2-c2ccccc2)c1=O,39.5,–
Cc1nnc(SCC(=O)N2CCN(c3ccccc3)CC2)n1-c1ccccc1,-0.135,–
CCn1c(SCc2ccccc2)nc2c(c1=O)SCC2,-2.57,–
Cc1nc(C)c(C(=O)N(c2ccc(C)c(C)c2)C(C(=O)NCc2ccco2)c2ccccc2)s1 (stereo not given),–,11.7 µM (active)
O=C(COC(=O)Cc1ccc(F)cc1)Nc1cc(S(=O)(=O)N2CCOCC2)ccc1N1CCCC1,5.29,–

Compound,"activity change, negative = inhibition [%]",Potency
O=C(Cc1ccccc1Cl)N1CCOCC1,36,–
CCc1nccn1CCC(=O)N1CCCC(N2CCN(c3ccccc3F)CC2)C1 (stereo not given),-21.7,–
COc1ccccc1C(=O)Nc1ccnn1C1CCN(C(=O)C(C)(C)C)CC1,-1.89,–
COc1ccc(/C=C/C(=O)c2ccc(OC)cc2O)cc1,34.8,–
C/C(=N\NC(=O)c1nc(C)cc(C)n1)c1ccccc1,174,–
O=c1[nH]cnc(O)c1C(c1ccc(F)cc1)c1c(O)nc[nH]c1=O,-0.229,–
N#Cc1c(Cl)nc(-c2cccnc2)nc1-c1ccccc1,0.537,–
CN(CCc1cnn(C)c1)Cc1cn(C)nc1-c1ccccc1F,8.68,–
COC(=O)c1ccc(NC(=O)CSc2nc(N)c(NC(=O)c3ccc(Br)o3)c(=O)[nH]2)cc1,3.29,–
Cc1ccsc1-c1cc(C(=O)O)c2c(ccc3ccccc32)n1,32,–
Cc1cc(C)nc(NS(=O)(=O)c2ccc(N3C(=O)C4CCCCC4C3=O)cc2)n1 (stereo not given),26.1,–
Cc1nnc(N/N=C/c2ccccn2)[nH]c1=O,–,2.33 µM (active)
Cn1c(=O)n(C)c2cc(S(=O)(=O)Nc3ccc(F)cc3)ccc21,0.288,–
COc1ccc(-c2nn(-c3ccccc3)cc2C(=O)Nc2nccs2)cc1OC,–,13.1 µM (active)
COc1ccccc1NC(=O)COC(=O)Cc1ccc(S(=O)(=O)N2CCCCC2)s1,11.4,–
CC(Oc1cccc(Cl)c1)C(=O)NC1CC(C)(C)NC(C)(C)C1 (stereo not given),4.79,–
COC(=O)C1(C)NC(c2ccc(C)cc2)C2C(=O)N(c3ccc(F)cc3)C(=O)C21 (stereo not given),8.12,–
COc1cc(SC#N)ccc1N=Cc1c(C)[nH]n(-c2ccc(C)cc2)c1=O,–,13.1 µM (active)
CSc1nc(N)c(C#N)c(-c2ccccc2Cl)c1C#N,3.07,–
N/C(=N\OC(=O)N1c2ccccc2Sc2ccccc21)c1ccc(Br)cc1,–,8.28 µM (active)
Cc1ccc(C)c(NC(=O)c2ccc3nccnc3c2)c1,39.5,–
CN(C)/N=C/c1cn(-c2ccccc2)nc1-c1cccnc1,6.39,–
COc1ccc(C(=O)NC2CC(C)(C)NC(C)(C)C2)cc1OC,7.82,–
Cn1c(SCC(=O)NC2CCCCC2)nnc1-c1ccc(N)cc1,59.1,–
